Lassa entry inh – qHTS for Inhibitors of binding or entry into cells for Lassa Virus; Lassa virus pseudotype entry inhibition, cell reporter; Potency, µM (highest dose often 37.9 µM), inactives show at the top dose activity change, negative = inhibition, hits mostly inhibitors; hit rate 1.2% among 300,000; AID 540256, 2011; calls by dose curve; tested in HEK293 cells; also: potency is read from the fitted curve at half-maximal effect; nearly all actives have a fitted effect of over 50% in size
FMDV antiviral – High Throughput Screening for Foot and Mouth Disease Virus Antivirals; FMDV antiviral cell-based qHTS; Potency, µM (titrated, usually from 57.9 µM), for inactives: top-dose activity change, negative = inhibition, actives largely listed as inhibitors; hit rate 1.2% among 410,000; AID 1159524, 2015; calls by dose curve; tested in HEK293T cells; also: read-out not given here; potency is read from the fitted curve at half-maximal effect; nearly all actives have a fitted effect of over 45% in size
HCV inh – qHTS Assay for Inhibitors of Hepatitis C Virus (HCV); Huh7.5.1 HCVcc-Cre infection, luciferase reporter, 44 h; Potency, µM (highest dose often 41.8 µM), inactives show at the highest dose activity change, negative = inhibition, hits mostly inhibitors; hit rate 3.4% among 340,000; AID 651820, 2012; active = well fitted inhibition curve with a large enough effect; inconclusive = small, poorly fitted or top-dose-only effect, or another doubt; inactive = no such curve, though single readings can be large or run the other way; also: potency is read from the fitted curve at half-maximal effect
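1,000 cells/well; 4 h culture; + compound; + HCVcc-Cre (~0.5 moi); 44 h; luciferase substrate, RT 15 min; read 15 sec.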
HCMV inh – qHTS Assay for inhibitors of the human cytomegalovirus (HCMV); activity change, negative = inhibition, % at 57.5 µM; hit rate 4.5% among 410,000; AID 1259415, 2018; HFF cells, HCMV-luciferase reporter, 72 h; active compounds read low; in the data active = activity change below about -60%; inconclusive = no clear call, values can overlap the other calls; inactive = above about -39%
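Two compound doses tested in HFFs infected with HCMV-luciferase, MOI 1 PFU/cell, 72 h at 37C. Lysate luminescence read with OneGlo; data normalized against buffer-only and 10uM Salinomycin inhibitor controls.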
Marburg entry inh – qHTS for inhibitors of binding or entry into cells for Marburg Virus. Marburg virus pseudotyped entry inhibition, cell reporter. Potency, µM (top dose mostly 37.8 µM), inactives show at the highest dose activity change, negative = inhibition, most hits filed as inhibitors. hit rate 1.8% among 300,000. AID 540276, 2011; calls by dose curve; tested in HEK293 cells; also: potency is read from the fitted curve at half-maximal effect
* marks the source's active call; other numbers are inactive results; ? = inconclusive; nt = no result shown; ! = a repeat was not active; [ ] = dose if it differs, or a comment. Sampled rows, rich in hits. Any-hit rate of the full collection: about 7.9%. % is scaled to controls: 0 for no effect and ±100 for the full control effect.

SMILES | Lassa entry inh | FMDV antiviral | HCV inh | HCMV inh | Marburg entry inh
COc1ccc(C(=O)Nc2ccc(N3CCN(C(=O)c4ccccc4C)CC3)cc2)cc1 | -24% | ? | 11µM* | -82* | -21%
C[n+]1c2n(c3ccccc31)N=C(c1ccccc1)CS2 | ? | ? | -17% | -92* | ?
Cc1c(C(=O)N2CCN(c3ccccn3)CC2)sc2ncnc(N3CCN(c4ccccc4)CC3)c12 | -23% | ? | ? | -6 | -29%
CC(C)NC(=O)CSc1nc(N)c(NC(=O)c2ccccc2F)c(=O)[nH]1 | -2% | -8% | 5% | -30 | 16%
COc1ccccc1NC(=O)COc1ccccc1C(=O)Nc1ccccc1 | -1% | -22% | ? | -93* | ?
O=C(CN1CCC(C(O)(c2ccccc2)c2ccccc2)CC1)Nc1ccccc1 | ? | nt | ? | -27 | 23µM*
COC(=O)[C@H]1[C@H](CO)[C@H]2Cn3c(ccc(Br)c3=O)[C@H]2N1C(=O)c1ccccn1 | nt | nt | nt | 11 | nt
CCN(CC)CCCN1C(=O)C2=C(C1=O)C1N(C)c3ccccc3[C@@]13C[C@@H](CO)N(C(=O)CCC(=O)OC)C3=N2 (stereo not given in full) | ? | nt | nt | nt | 7%[14.2 µM]
COc1cccc(C(=O)C2CN(C)CC2c2ccc(Cl)cc2)c1 (stereo not given) | ? | -18% | -1% | -32 | ?
CC(=O)c1ccc(OCCCC(=O)NC2CCCc3ccccc32)cc1 (stereo not given) | 26% | -1% | ? | -86* | 7%
Cc1nc(NCc2cccc3c2OCO3)sc1-c1ccn(CC2CCCN(C)C2)n1 (stereo not given) | nt | 34% | nt | nt | nt
CC(=O)c1cccc(Nc2nc(-c3cccc([N+](=O)[O-])c3)cs2)c1 | ? | -16% | 2.2µM* | 26 | ?
COc1cc(/C=C/c2[nH]c(=O)[nH]c(=O)c2[N+](=O)[O-])ccc1OCCC(C)C | ? | 28µM* | 10% | -24 | -30%[46.1 µM]
ON(CCc1ccncc1)Cc1ccccc1 | 7%[46.1 µM] | -11% | 1% | 12 | -30%[46.1 µM]
CCOc1cccc(C=NNC(=O)C(=O)Nc2cccc(C(F)(F)F)c2)c1O | nt | nt | nt | -62* | nt
Cc1ccn2c(Nc3ccc(C(C)C)cc3)c(-c3cccs3)nc2c1 | 27%[46.1 µM] | 8% | nt | -1 | ?
Nc1nc(-c2ccccn2)nc(N)c1Cc1ccccc1F | ? | 7% | ? | -102* | ?
Cc1ccc(C(=O)NNC(=O)CCCN2C(=O)/C(=C/c3ccccc3Cl)SC2=S)cc1 | ? | ? | 11% | ? | 11µM*
CCC(NC(=O)Nc1ccc(O)cc1)(C(F)(F)F)C(F)(F)F | -21% | -24% | -4% | -70* | ?
O=C(Nc1nnc([C@H]2C[C@H](O)[C@@H](CO)O2)s1)c1ccccc1F | nt | -5% | nt | 5 | nt
Cc1cccc(C(=O)NCc2nc(-c3cccc(NC(=O)C4CCCN(C)C4)c3)oc2C)n1 (stereo not given) | nt | -6% | nt | nt | nt
CC(NCc1ccc2c(c1)OCO2)C(=O)NC1CCCCC1 (stereo not given) | -24% | -6% | 5% | 3 | -21%[46.1 µM]
N/C(=N\N=C\c1ccc(O)cc1)c1nonc1N | ? | -7% | -18% | 19 | 21µM*
C[n+]1c(-c2ccccc2)cc2c(=Cc3ccccc3)c3ccccc3n21 | 7.9µM* | 3.5µM* | ? | -99* | ?
CCn1c(-c2ccccc2)c(C(=O)CCl)c2ccccc21 | nt | 18µM* | 8.9µM* | -100* | nt
SMILES | Lassa entry inh | FMDV antiviral | HCV inh | HCMV inh | Marburg entry inh
O=C(Nc1cnccc1C(F)(F)F)NC1CCCCC1 | -18% | -6% | -15% | 12 | -6%[46.1 µM]
COc1ccccc1N1CCN(CCS(=O)(=O)c2cc(Cl)ccc2Cl)CC1 | nt | -12% | nt | -20 | nt
COC(=O)C1=C(C)N(Cc2cccc(C(F)(F)F)c2)C(=NCC2CC2)NC1c1cccc(C(F)(F)F)c1 (stereo not given) | nt | nt | nt | -85* | nt
CCN1CCN(c2nc(-c3cccs3)nc3ccccc23)CC1 | 22% | -17% | ? | -3 | 24%
CCCCNC(=S)Nc1ccc([N+](=O)[O-])cc1 | ? | 17% | ? | -75* | ?
O=C(N[C@H]1CC[C@@]23CCCN2C(=O)CCC[C@H]3[C@H]1Cc1ccccc1)c1ccc(Cl)c(C(F)(F)F)c1 | nt | nt | nt | 7 | nt
O=C(NC(O)C(=O)c1ccccc1)c1ccccn1 (stereo not given) | -1%[46.1 µM] | 46% | 6% | 7 | -8%[46.1 µM]
Cc1ccc(NC(=O)COC(=O)C2CC(=O)N(Cc3ccccc3)C2)cc1S(=O)(=O)N(C)C (stereo not given) | -1% | 59% | 25% | -9 | -13%[46.1 µM]
c1ccc(-c2ncc3c(ccc4ccccc43)n2)cc1 | 3.5µM* | -60% | 3% | ? | ?
COc1ccc(C2c3c4c(n(C)c3CCN2C)CCN(C)C4c2ccc(OC)cc2)cc1 (stereo not given) | ? | 7% | 13µM* | -25 | ?
COc1ccc(CCNC(=O)C2CCC(C(C)(C)C)CC2)cc1OC (stereo not given) | nt | -9% | -15% | -18 | nt
CCc1cc(=O)oc2c3c(cc(OCC(=O)NCCCOC)c12)OC(C)(C)CC3 | 5%[46.1 µM] | 3% | ? | -69* | -1%[46.1 µM]
Cc1cccc(OCC(=O)Nc2nccs2)c1C | nt | 20% | -6% | 104 | nt
Cc1ccc(NC(=S)Nc2cc(-c3ccccc3)[nH]n2)cc1Cl | nt | 1% | 27% | -72* | -21%[46.1 µM]
O=C(Cc1cccs1)N[C@@H]1C(=O)N2C(C(=O)[O-])=C(C[n+]3ccccc3)CS[C@H]12 | nt | -6% | nt | nt | nt
CC(C)c1ccc(S(=O)(=O)c2cc3cc(Br)ccc3oc2=O)cc1 | ? | ? | 6% | -12 | 11µM*
COc1cccc(NS(=O)(=O)c2ccc3[nH]cc(C(=O)N(C)C4CCCCC4)c(=O)c3c2)c1 | 16%[46.1 µM] | 20% | nt | 37 | nt
CCOc1ccc(NC(=O)c2cc(S(=O)(=O)N3CCCCC3)c[nH]2)cc1 | -13%[46.1 µM] | 18% | ? | -65*! | nt
C[C@H](CO)N1C[C@H](C)[C@@H](CN(C)C(=O)NC2CCCCC2)Oc2c(NS(=O)(=O)c3cn(C)cn3)cccc2C1=O | nt | 43% | 5% | ? | nt
C=CCN1C(=O)/C(=C\c2ccc(N3CCOCC3)o2)C(=O)NC1=S | -4% | -12% | 35% | -18 | -3%
CC(C)CCNC(=O)C(c1ccc(O)cc1)N(C(=O)C1COc2ccccc2O1)c1cccc(O)c1 (stereo not given) | ? | 1% | -25% | -63* | ?
Cc1nn2c3ccccc3nc2c2ccccc12 | 8% | 20% | 13µM* | 181 | 14%
O=C(c1ccc(CS(=O)c2ccccc2Cl)o1)N1CCN(c2cccc(C(F)(F)F)c2)CC1 (stereo not given) | -13%[46.1 µM] | ? | nt | -96* | nt
COc1cc(C(=O)/C=C/c2cccnc2)c([N+](=O)[O-])cc1OC | nt | 14µM* | ? | -100* | nt
Cc1ccc2sc(N(CCCN(C)C)C(=O)c3ccc(S(=O)(=O)N(C)C4CCCCC4)cc3)nc2c1C | 13µM* | -4% | ? | -35 | ?
CCN1CCN(C(=O)C2CCCN(S(=O)(=O)c3cc(Cl)ccc3Cl)C2)CC1 (stereo not given) | -11% | ? | nt | ? | ?

Screens (PubChem BioAssay)
